According to PubChem BioAssay AID485294 (National Center for Advancing Translational Sciences (NCATS), 2010):
Screen size: about 370,000 compounds; about 150 (0.041%) were called active. Another 14% or so got no clear call; they are omitted. Calls follow the shape of the dose curve; as a rule, active = well fitted inhibition curve with a large enough effect; inconclusive = small, poorly fitted or top-dose-only effect; inactive = flat fitted curve, though single readings scatter. Only a selection was taken, and actives are over-represented in it overall.

The compounds below were run against Beta-lactamase (Escherichia coli (strain K12)) (UniProt P00811) (assay: qHTS Inhibitors of AmpC Beta-Lactamase (assay with detergent)). Settings: AmpC hydrolysis of nitrocefin, absorbance 480 nm, 0.01% Triton; series mostly up to 114 µM; activity change, negative = inhibition: at the top concentration.
Description: NIH Molecular Libraries Probe Production Network [MLPCN] NIH Chemical Genomics Center [NCGC] Assay Provider: Professor Brian Shoichet, UCSF Assay Overview: This aggregation profiling approach exploits the sensitivity of aggregate formation to detergent. Inhibition of b-lactamase is measured in the presence and absence of 0.01% Triton X-100. This particular assay had the prescence of 0.01% Triton X-100. See Pubchem assay "Promiscuous and Specific Inhibitors of AmpC Beta-Lactamase (assay without detergent)" for related screen. Compounds that inhibit only in the absence of detergent are considered likely promiscuous aggregators. A screen of 1,030 compounds was performed in Brian Shoichet's lab in 96-well format. AmpC activity was measured by following the absorbance at 480 nm. Nitrocefin is a chromogenic substrate: while nitrocefin is yellow (lmax 390 nm), the product of its hydrolysis is red (lmax 486 nm, 17,000 M-1). AmpC beta lactamase was provided by Shoichet Lab, UCSF.
Buffer: 20 mM phosphate buffer, pH 7.0 Triton X-100: No Detergent screen: 0.0001%, Detergent screen: 0.01%. Reagents/Controls: Buffer in columns 3 and 4 as negative control (no enzyme). 5.3 nM AmpC in columns 1, 2, 5-48. Titration of UCSF compound 9 control (from 10 mM, then 1:2) pin-transferred to column 2. Column 1 is neutral (100% activity). Assay Steps: Six uL of reagents were dispensed to 1536-well Greiner black clear bottom plates. Compounds and controls (23 nL) were transferred via Kalypsys PinTool. The plates were incubated for 15 min at room temperature, and then 2 uL of 800 uM solution of nitrocefin was added to start the reaction. The plates were immediately transferred to and read every 20 seconds for 4 min on ViewLux (Perkin-Elmer) High-throughput CCD imager using 480 nm absorbance protocol. During dispense, reagent bottles were kept submerged into 4 deg C water bath. Keywords: NIH Roadmap, MLSCN, MLI, MLSMR, qHTS, NCGC, AmpC Beta-Lactamase, Aggregation
Also: nearly all actives have a fitted effect of over 25% in size.
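For activity change, negative = inhibition in this document: 0% = no-compound wells and -100% = no-enzyme wells.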
Potency is read from the fitted curve at half-maximal effect.

Chain of Beta-lactamase (Escherichia coli (strain K12)) (P00811 whole entry, looked up): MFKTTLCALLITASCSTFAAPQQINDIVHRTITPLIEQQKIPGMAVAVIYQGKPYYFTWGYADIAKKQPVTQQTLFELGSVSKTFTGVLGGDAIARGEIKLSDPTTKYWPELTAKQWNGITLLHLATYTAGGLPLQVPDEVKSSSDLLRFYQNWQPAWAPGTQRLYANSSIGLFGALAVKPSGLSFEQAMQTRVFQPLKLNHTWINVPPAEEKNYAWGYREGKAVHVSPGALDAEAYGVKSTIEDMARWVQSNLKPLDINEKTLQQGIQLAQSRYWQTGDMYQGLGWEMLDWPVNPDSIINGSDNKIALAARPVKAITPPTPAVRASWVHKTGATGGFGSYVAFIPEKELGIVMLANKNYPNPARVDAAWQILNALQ

Row | SMILES | activity change, negative = inhibition | Potency
1 | Nc1ccc(Nc2cc(O)c3ncccc3c2)cc1 | -4.05% (inactive) | 
2 | CC(C)c1ccc(C2CC(=O)N3CN(C4CCCCC4)CSC3=C2C#N)cc1 (stereo not drawn) | -6.41% (inactive) | 
3 | O=C(Nc1ccc(O)c(-c2nc3ccccc3o2)c1)c1ccc(-c2cccc(Cl)c2)o1 | 15.3% (inactive) | 
4 | COc1cccc(N(C(=O)CNC(=O)c2ccco2)C(C(=O)NC2CCCCC2)c2cccnc2)c1 (stereo not drawn) | -8.32% (inactive) | 
5 | COc1cc(NS(=O)(=O)c2ccc3c(c2)OCC(C(=O)N2CCCC2)O3)cc(OC)c1 (stereo not drawn) | -1.24% (inactive) | 
6 | CCOC(=O)c1sc(NC(=O)/C=C/c2ccc(C(C)C)cc2)c(C(=O)OCC)c1C | -0.936% (inactive) | 
7 | Cc1ccc(CNC(=O)CCc2c(C)nn(-c3ccc(N4CCCC4)nn3)c2C)cc1 | 9.01% (inactive) | 
8 | Cc1cccc(N2CCN(C(=O)c3oc(=O)c4ccccc4c3-c3ccccc3)CC2)c1C | -1.7% (inactive) | 
9 | O=S(=O)(c1ccc2nc(NCc3ccccc3Cl)ccc2c1)N1CCCCC1 | -1.11% (inactive) | 
10 | Cc1ccc(NC2=C(Cl)C(=O)OC2OC(=O)c2ccccc2C)cc1 (stereo not drawn) |  | 6.31 µM (active)
11 | COc1ccccc1CNC(=O)CCn1c(=O)c2ccccc2n(CC(=O)Nc2cccc(Cl)c2)c1=O | 21.1% (inactive) | 
12 | CCOC(=O)c1scc(-c2ccc(C)cc2)c1S(=O)(=O)Nc1cc(C)ccc1C | 19.9% (inactive) | 
13 | Cc1ccc(Cl)cc1N1CCN(C(=O)c2cccn3c(=O)c4cc(Cl)ccc4nc23)CC1 | 7.06% (inactive) | 
14 | O=C(CSc1nnc(-c2ccccc2F)o1)Nc1cccc(C(F)(F)F)c1 | -2.35% (inactive) | 
15 | Cc1cc(C)c(NC(=O)c2cc3sc(Cl)cc3n2C)c(C)c1 |  | 56.2 µM (active)
16 | CCOc1ccc(-c2cc3nc(C4CCN(C(=O)OC(C)(C)C)CC4)c(C(=O)Nc4ccc(C(=O)OC)cc4)cn3n2)cc1 | -0.405% (inactive) | 
17 | Cc1ccc(C)c(NC(=O)C2CCCN(S(=O)(=O)c3cn(C)cn3)C2)c1 (stereo not drawn) | 1.52% (inactive) | 
18 | COc1ccc(CCNC(=O)Cn2c(=O)cc(C(F)(F)F)c3c(C)nn(C)c32)c(OC)c1 | 6.4% (inactive) | 
19 | Cc1ccc(C)c(S(=O)(=O)c2nnn3c2nc(N2CCOCC2)c2sccc23)c1 | 9.64% (inactive) | 
20 | CCCNc1ncnc2c1c(-c1ccccc1)cn2-c1ccc(OCC)cc1 | 7.73% (inactive) | 
21 | Cn1cc(C(=O)NCc2ccccc2F)cn1 | -0.872% (inactive) | 
22 | CCn1cc(C(=O)N2CCN(c3cc(C)ccc3C)CC2)c(=O)c2cc(S(=O)(=O)N(C)C3CCCCC3)ccc21 | 2% (inactive) | 
23 | CCOC(=O)c1c(C)[nH]c(CCC(=O)NCCCN2CCN(c3cc(C)ccc3C)CC2)c1C | -1.88% (inactive) | 
24 | CC(C)c1ccc(NS(=O)(=O)c2ccc3[nH]cc(C(=O)NC4CCCC4)c(=O)c3c2)cc1 | 7.5% (inactive) | 

Row | SMILES | activity change, negative = inhibition | Potency
25 | Cc1ccc(NC(=O)c2cc3cc(C)ccc3n2C)cc1 | -3.66% (inactive) | 
26 | Cc1ccc(NC(=O)c2cc(S(=O)(=O)NCCC3=CCCCC3)ccc2F)cc1C | -2.66% (inactive) | 
27 | CCOC(=O)c1ccc(NC(=O)CSc2nc3c([nH]c4ccccc43)c(=O)n2C)cc1 | 2.22% (inactive) | 
28 | Cc1ccc2nc(COc3cccc(NC(=O)Nc4ccc(C)c(Cl)c4)c3)cc(=O)n2c1 | 2.19% (inactive) | 
29 | O=C(COc1ccccc1)NCc1ccc2c(c1)CCN2C(=O)c1ccc(F)cc1 | 6.72% (inactive) | 
30 | CC1=C(C(=O)OCc2ccc(C)cc2)C(c2ccccc2Cl)CC(=O)N1 (stereo not drawn) | -0.201% (inactive) | 
31 | COCCCNC(=O)c1c(NC(=O)c2cc(=O)c3cc(C)c(C)cc3o2)sc2c1CCCC2 | 3.2% (inactive) | 
32 | Cc1c(C(=O)N2CCCC2)oc2c1-c1nn(CC(=O)NCc3ccc(OC(C)C)cc3)cc1CC2 | -0.874% (inactive) | 
33 | COc1ccc(-c2cc(C(F)(F)F)nc(SCC(=O)N(C)Cc3ccccc3)n2)cc1OC | -4.17% (inactive) | 
34 | O=C(Nc1c(C(=O)N2CCN(c3ccc(F)cc3)CC2)oc2ccccc12)c1ccco1 | 6.2% (inactive) | 
35 | CCc1ccc(NC(=O)c2cnc3c(-c4ccccc4)c(C)nn3c2C)cc1 | 6.28% (inactive) | 
36 | Cc1ccc(S(=O)(=O)N2CCc3cc(C(=O)Nc4ccc(Cl)cc4C)ccc32)cc1 | 18.7% (inactive) | 
37 | C[C@@H](NC(=O)OC(C)(C)C)c1nnc(S(=O)(=O)Cc2ccccc2)o1 |  | 8.91 µM (active)
38 | CCCN(CCC)C(=O)C(Cc1ccccc1)NS(=O)(=O)c1ccc2c(c1)c(=O)n(C)c(=O)n2C (stereo not drawn) | 4.62% (inactive) | 
39 | O=C(COc1ccccc1F)Nc1ccc(C(=O)OCc2cc(=O)n3nc(C4CC4)sc3n2)cc1 | 2.62% (inactive) | 
40 | CCC(=O)Nc1ccc2nc(SCC(=O)N3CCc4ccccc43)sc2c1 | 17% (inactive) | 
41 | CCOc1ccc(NC(=O)c2c(NC(=O)Cc3ccccc3)sc3c2CCCCC3)cc1 | -6.09% (inactive) | 
42 | CCCCOc1ccc(CN2C(=O)C(=O)c3cc(Br)cc(C)c32)cc1OC | 13.6% (inactive) | 
43 | COc1ccc(CCC(=O)NCCc2csc(-c3ccc(Cl)cc3)n2)cc1 | 2.64% (inactive) | 
44 | O=P(O)(CN1CCCCC1)CN1CCCCC1 | -0.346% (inactive) | 
45 | Cc1ccc(-c2cn3c(n2)sc2cc(C(=O)NCc4cccs4)ccc23)c(C)c1 | 13.4% (inactive) | 
46 | CCCCN(CC)CCCNC(=O)c1nn(C)c2c1CS(=O)(=O)c1ccccc1-2 | 17.6% (inactive) | 
47 | O=C1OC(OC(=O)c2ccccc2Br)C(N2CCOCC2)=C1Cl (stereo not drawn) |  | 10 µM (active)
48 | O=C(Nc1ccc(Br)cc1)c1ccc(Br)c(S(=O)(=O)NCc2ccccc2)c1 | -1.49% (inactive) | 
